# In publication PMC4552634, “A New Set of Chemical Starting Points with Plasmodium falciparum Transmission-Blocking Potential for Antimalarial Drug Discovery” (PLoS ONE, 2015):
# Like-named read-outs stand apart in the source and are kept apart here. Hit rate of the full screen: of about 13,000 compounds, about 3,200 (25%) showed an effect of 50% or more. The list shows a part of the results.
# System: P. falciparum stage V gametocytes
# Parameters: BacTiter-Glo ATP luminescence viability of purified stage V gametocytes in 384-well plates, per cent inhibition versus DMSO
Compound,"% Inhibition (48 h, 5 µM; inhibitor) [%]","% Inhibition (48 h, 5 µM, inhibitor) [%]"
CN(C)CCC(=O)c1ccccc1 [TCMDC-125532],42.07,
Cc1ccc(CC(C)NCC(O)c2cccc(C(F)(F)F)c2)cc1F (stereo not drawn) [TCMDC-131520],16.03,
COc1ccc(OCCn2cc(C(=O)c3ccco3)c3ccccc32)cc1 [TCMDC-124425],55.18,
O=C(c1ccco1)c1cn(CCOc2ccccc2)c2ccccc12 [TCMDC-124426],-19.68,
Cc1ccc(CC(C)NCC(O)c2cccc(Cl)c2)cc1F (stereo not drawn) [TCMDC-131522],25.69,
CC[C@H]1CN2CCc3cc(OC)c(OC)cc3[C@@H]2C[C@@H]1C[C@H]1NCCc2c1cc(OC)c(O)c2I [TCMDC-131829],88.82,
CC[C@H]1CN2CCc3cc(OC)c(OC)cc3[C@@H]2C[C@@H]1C[C@H]1NCCc2c1cc(OC)c(OC)c2Br [TCMDC-131803],73.47,
CC[C@H]1CN2CCc3cc(OC)c(OC)cc3[C@@H]2C[C@@H]1C[C@H]1NCCc2c1cc(OC)c(O)c2Cl [TCMDC-131802],83.05,
COc1ccc(NC(=O)NCC2CCCN(CCCCCNC(=O)/C=C/c3ccc(Cl)c(Cl)c3)C2)c(OC)c1 (stereo not drawn) [TCMDC-139520],-54.43,
Cc1ccc(CC(C)NC[C@H](O)c2cccc(Cl)c2)cc1 (stereo partly drawn) [TCMDC-131434],,17.71
Cc1ccc(CC(C)NCC(O)c2cccc([N+](=O)[O-])c2)cc1 (stereo not drawn) [TCMDC-131459],42.66,
CC(O)C1CCCCN1C(=O)c1cccc(-c2ccc(-c3nc4cc(F)ccc4[nH]3)cc2)c1 (stereo not drawn) [TCMDC-132337],-4.748,
CC(Cc1ccc(C(C)(C)C)cc1)NCC(O)c1ccccc1 (stereo not drawn) [TCMDC-131461],-2.665,
COc1cccc(CC(C)NCC(O)c2cccc(Cl)c2)c1 (stereo not drawn) [TCMDC-131508],-2.665,
COc1ccc(CC(C)NCC(O)c2cccc(C(F)(F)F)c2)cc1 (stereo not drawn) [TCMDC-131471],20,
Cc1c(C(=O)N[C@@H](C)c2ccccc2)c2cc(O)c(Br)cc2n1C1CCCCC1 [TCMDC-135454],-62.04,
COc1c(F)cc(CC(C)NCC(O)c2cccc(Cl)c2)cc1F (stereo not drawn) [TCMDC-131518],14.1,
N=c1c2c(n(Cc3ccc(Cl)cc3Cl)c3c1CCC3)CCCC2 [TCMDC-125310],74.48,
COc1ccc(NC(=S)NC(NC(=O)CF)C(Cl)(Cl)Cl)cc1[N+](=O)[O-] (stereo not drawn) [TCMDC-124240],-10.17,
CCC1=C[C@@H]2CN(C1)Cc1c([nH]c3ccccc13)[C@@](C(=O)OC)(c1cc3c(cc1OC)N(C)[C@H]1[C@@](O)(C(=O)OC)[C@H](O)[C@]4(CC)C=CCN5CC[C@]31[C@@H]54)C2 [TCMDC-137769],33.28,
Cl.c1ccc2c(NCCCCCCCCCNc3c4ccccc4nc4ccccc34)c3ccccc3nc2c1 [TCMDC-124286],134.6,

Compound,"% Inhibition (48 h, 5 µM; inhibitor) [%]","% Inhibition (48 h, 5 µM, inhibitor) [%]"
Cl.c1ccc2c(NCCCCCCNc3c4ccccc4nc4ccccc34)c3ccccc3nc2c1 [TCMDC-124285],125.5,
C#CCN1CCC2=C(C1)c1c(O)cc(C(C)C(C)CCc3ccc(F)cc3)cc1OC2(C)C (stereo not drawn) [TCMDC-125707],-44.99,
Cc1ccc(CC(C)NCC(O)c2cccc(C(F)(F)F)c2)cc1 (stereo not drawn) [TCMDC-131476],,12.88
COc1cc2c(cc1OC)CN(CCCCNC(=O)c1ccc(NC(=O)c3cc(Cl)cc(Cl)c3)cc1)CC2 [TCMDC-138217],-10.96,
COc1ccc(CC(C)NCC(O)c2cccc(C(F)(F)F)c2)cc1F (stereo not drawn) [TCMDC-131490],18.55,
C=Cc1cc(OC)c2c(c1)c(=O)oc1c2cc(OC)c2c(O)ccc([C@H]3O[C@H]([C@H](C)O)[C@H](O)[C@H]3O)c21 [TCMDC-141972],49.56,
CC(=O)Nc1ccc(OCCN(CC(F)(F)F)c2ccc(C#N)cc2C(F)(F)F)cc1 [TCMDC-135848],17.4,
NC(N)=NC(=O)Nc1cc(Br)c(Cl)c(Br)c1 [TCMDC-137464],72.05,
CCC1(C)CC(CCNCc2ccccc2O)(c2ccc(F)cc2)CCO1 (stereo not drawn) [TCMDC-124006],-8.682,
COc1ccc(CC(C)NCC(O)c2cccc(Cl)c2F)cc1 (stereo not drawn) [TCMDC-131488],21.97,
COc1cc(NC(=O)/C=C/c2cc3ccccc3n2C)ccc1OCCN(C(C)C)C(C)C [TCMDC-139900],118,
Cc1ccc(CC(C)NCC(O)c2cccc(C(F)(F)F)c2)cc1 (stereo not drawn) [TCMDC-131450],,20.44
Cc1ccc(CC(C)(C)NCC(O)c2cccc(C(F)(F)F)c2)cc1 (stereo not drawn) [TCMDC-131445],-8.892,
CC[C@H]1CN2CC[C@H]1C[C@@H]2[C@@H](O)c1ccnc2ccccc12 [TCMDC-125880],69.34,
CCCN(CCC)CCOC(=O)C(OCC)(c1ccccc1)c1ccccc1 [TCMDC-131392],-25.5,
COc1ccc2[nH]cc(C3=CCN(Cc4ccccc4)CC3)c2c1 [TCMDC-139048],-90.48,
CC(Cc1ccc(SC(C)(C)C)cc1)NCC(O)c1cccc(Cl)c1 (stereo not drawn) [TCMDC-131492],-3.8,
CC(C)N(C)C(=O)n1cnc(S(=O)(=O)C2CC3CCC2C3)n1 (stereo not drawn) [TCMDC-134379],65.83,
O=C(NC1CCC(CN2CCC(c3c[nH]c4ccccc34)CC2)CC1)C1(O)c2ccccc2-c2ccccc21 (stereo not drawn) [TCMDC-139901],25.48,
Cc1nc2ccccn2c1C1(O)C(=O)Nc2c(Cl)cc(Cl)cc21 (stereo not drawn) [TCMDC-124526],6.508,
COc1ccc(CC(C)NCC(O)c2ccc(Cl)c(Cl)c2)cc1 (stereo not drawn) [TCMDC-131514],0.9057,
